# Assays:
# Assay in all cases: DAPPL (digital affinity profiling via proximity ligation, sequencing); 10 mM Tris-HCl pH 7.5, 50 mM NaCl, 1 mM DTT, 4% glycerol, room temperature, 30 min; GST-TFs on glutathione beads, 16-mer random dsDNA library, 0.1% formaldehyde crosslink after washing; high values mean tight binding
# [1] = target: T1, FEV (Homo sapiens, UniProt Q99581 1-238); conditions: protein: recombinant; tags: N-terminal GST; dsDNA, one strand shown
# T1 sequence: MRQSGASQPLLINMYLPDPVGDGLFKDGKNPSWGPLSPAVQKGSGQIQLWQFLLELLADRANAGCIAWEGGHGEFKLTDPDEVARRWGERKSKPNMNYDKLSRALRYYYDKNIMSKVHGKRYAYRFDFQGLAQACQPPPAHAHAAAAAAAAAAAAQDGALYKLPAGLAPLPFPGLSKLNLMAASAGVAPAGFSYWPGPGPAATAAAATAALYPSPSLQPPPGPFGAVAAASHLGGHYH
# Outline: (§1)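 Each value of binding signal is a hexamer's read frequency for a factor divided by the same hexamer's frequency in the tag-only sample. Barcoded, bead-captured GST fusions of human transcription factors made in yeast were pooled with that sample and incubated with 200 nmole of a random double-stranded 16-mer DNA library in Tris/NaCl/DTT/glycerol buffer at room temperature for 30 min. Washing, 0.1% formaldehyde crosslinking, proximity ligation, PCR and Illumina NextSeq500 sequencing followed.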
# [2] = target: ETV5 (Homo sapiens, UniProt P41161 1-510); conditions: protein: recombinant; tags: N-terminal GST; dsDNA, one strand shown
# Outline: as §1
# [3] = target: HSF1 (Homo sapiens, UniProt Q00613 1-529); conditions: protein: recombinant; tags: N-terminal GST; chain copies: 3; dsDNA, one strand shown
# Outline: as §1
# [4] = target: T2, SPIC (Homo sapiens, UniProt Q8N5J4 1-248); conditions: protein: recombinant; tags: N-terminal GST; dsDNA, one strand shown
# T2 sequence: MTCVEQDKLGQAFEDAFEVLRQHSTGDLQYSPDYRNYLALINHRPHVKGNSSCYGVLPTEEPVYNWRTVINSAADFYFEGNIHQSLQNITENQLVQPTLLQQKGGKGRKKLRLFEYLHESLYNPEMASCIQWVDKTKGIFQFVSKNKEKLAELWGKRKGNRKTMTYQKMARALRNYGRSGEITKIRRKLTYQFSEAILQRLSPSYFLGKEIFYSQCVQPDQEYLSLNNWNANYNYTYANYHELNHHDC
# Outline: as §1
# [5] = target: ELF4 (Homo sapiens, UniProt Q99607 1-663); conditions: protein: recombinant; tags: N-terminal GST; dsDNA, one strand shown
# Outline: as §1
# [6] = target: T3, ELK4 (Homo sapiens, UniProt P28324-2 1-405); conditions: protein: recombinant; tags: N-terminal GST; dsDNA, one strand shown
# T3 sequence: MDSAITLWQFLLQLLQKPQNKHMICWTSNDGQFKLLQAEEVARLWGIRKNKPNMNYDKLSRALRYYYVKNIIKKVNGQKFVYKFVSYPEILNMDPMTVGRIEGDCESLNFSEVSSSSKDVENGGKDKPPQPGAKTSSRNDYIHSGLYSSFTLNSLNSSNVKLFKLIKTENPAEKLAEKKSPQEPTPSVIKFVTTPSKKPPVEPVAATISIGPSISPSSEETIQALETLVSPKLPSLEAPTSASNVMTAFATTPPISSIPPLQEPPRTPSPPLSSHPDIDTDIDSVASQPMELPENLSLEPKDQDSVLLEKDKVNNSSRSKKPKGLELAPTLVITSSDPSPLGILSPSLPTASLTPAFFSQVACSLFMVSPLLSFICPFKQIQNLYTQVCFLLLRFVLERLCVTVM
# Outline: as §1
# [7] = target: T4, ETV2 (Homo sapiens, UniProt O00321 1-342); conditions: protein: recombinant; tags: N-terminal GST; dsDNA, one strand shown
# T4 sequence: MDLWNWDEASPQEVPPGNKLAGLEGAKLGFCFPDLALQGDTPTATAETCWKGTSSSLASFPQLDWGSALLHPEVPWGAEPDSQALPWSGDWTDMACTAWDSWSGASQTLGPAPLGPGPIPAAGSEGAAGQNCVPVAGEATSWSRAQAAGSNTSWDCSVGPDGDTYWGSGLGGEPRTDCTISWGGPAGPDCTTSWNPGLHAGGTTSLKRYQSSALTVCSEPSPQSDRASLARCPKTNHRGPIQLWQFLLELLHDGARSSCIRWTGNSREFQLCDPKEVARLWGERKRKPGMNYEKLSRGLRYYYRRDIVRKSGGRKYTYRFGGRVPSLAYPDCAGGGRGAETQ
# Outline: as §1
# [8] = target: T5, ELF3 (Homo sapiens, UniProt P78545 1-371); conditions: protein: recombinant; tags: N-terminal GST; dsDNA, one strand shown
# T5 sequence: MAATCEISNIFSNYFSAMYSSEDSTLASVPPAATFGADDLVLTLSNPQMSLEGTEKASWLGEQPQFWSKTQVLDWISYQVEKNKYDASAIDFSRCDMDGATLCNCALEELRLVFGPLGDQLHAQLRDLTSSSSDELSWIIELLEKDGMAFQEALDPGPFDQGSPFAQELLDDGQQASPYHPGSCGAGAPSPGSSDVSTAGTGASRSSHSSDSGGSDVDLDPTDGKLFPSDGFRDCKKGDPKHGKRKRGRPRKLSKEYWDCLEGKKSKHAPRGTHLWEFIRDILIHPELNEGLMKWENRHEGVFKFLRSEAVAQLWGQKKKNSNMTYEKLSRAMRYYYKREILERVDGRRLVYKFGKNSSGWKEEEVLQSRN
# Outline: as §1
# [9] = target: CRX (Homo sapiens, UniProt O43186 1-299); conditions: protein: recombinant; tags: N-terminal GST; dsDNA, one strand shown
# Outline: as §1
# [10] = target: ETV1 (Homo sapiens, UniProt P50549 1-477); conditions: protein: recombinant; tags: N-terminal GST; dsDNA, one strand shown
# Outline: as §1
# [11] = target: T6, ERF (Homo sapiens, UniProt P50548 1-548); conditions: protein: recombinant; tags: N-terminal GST; dsDNA, one strand shown
# T6 sequence: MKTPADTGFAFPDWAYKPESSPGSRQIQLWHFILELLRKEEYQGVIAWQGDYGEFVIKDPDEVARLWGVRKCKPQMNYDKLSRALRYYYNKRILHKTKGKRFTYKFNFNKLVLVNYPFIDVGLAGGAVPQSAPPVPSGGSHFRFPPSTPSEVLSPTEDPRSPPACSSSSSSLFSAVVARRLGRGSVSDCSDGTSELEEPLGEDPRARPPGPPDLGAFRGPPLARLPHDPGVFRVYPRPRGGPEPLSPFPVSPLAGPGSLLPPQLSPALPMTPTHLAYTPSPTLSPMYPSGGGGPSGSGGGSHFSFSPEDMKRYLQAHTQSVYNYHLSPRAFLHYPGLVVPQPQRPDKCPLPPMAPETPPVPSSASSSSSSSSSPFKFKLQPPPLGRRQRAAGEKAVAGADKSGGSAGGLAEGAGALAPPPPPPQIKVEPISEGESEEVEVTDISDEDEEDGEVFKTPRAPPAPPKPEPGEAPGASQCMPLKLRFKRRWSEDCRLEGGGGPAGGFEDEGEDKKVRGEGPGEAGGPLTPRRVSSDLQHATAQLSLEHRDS
# Outline: as §1
# [12] = target: T7, ETV3L (Homo sapiens, UniProt Q6ZN32 1-361); conditions: protein: recombinant; tags: N-terminal GST; dsDNA, one strand shown
# T7 sequence: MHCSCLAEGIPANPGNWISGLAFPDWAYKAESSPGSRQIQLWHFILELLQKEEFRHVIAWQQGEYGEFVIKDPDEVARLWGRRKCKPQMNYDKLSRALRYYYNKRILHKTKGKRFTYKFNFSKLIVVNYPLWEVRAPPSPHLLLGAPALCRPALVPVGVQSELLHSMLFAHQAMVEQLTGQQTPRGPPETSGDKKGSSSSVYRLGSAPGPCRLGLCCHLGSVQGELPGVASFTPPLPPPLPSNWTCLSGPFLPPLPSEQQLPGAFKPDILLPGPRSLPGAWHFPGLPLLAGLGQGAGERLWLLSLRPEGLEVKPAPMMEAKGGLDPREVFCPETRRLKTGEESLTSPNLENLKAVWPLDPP
# Outline: as §1
# [13] = target: T8, ETS2 (Homo sapiens, UniProt P15036 1-469); conditions: protein: recombinant; tags: N-terminal GST; dsDNA, one strand shown
# T8 sequence: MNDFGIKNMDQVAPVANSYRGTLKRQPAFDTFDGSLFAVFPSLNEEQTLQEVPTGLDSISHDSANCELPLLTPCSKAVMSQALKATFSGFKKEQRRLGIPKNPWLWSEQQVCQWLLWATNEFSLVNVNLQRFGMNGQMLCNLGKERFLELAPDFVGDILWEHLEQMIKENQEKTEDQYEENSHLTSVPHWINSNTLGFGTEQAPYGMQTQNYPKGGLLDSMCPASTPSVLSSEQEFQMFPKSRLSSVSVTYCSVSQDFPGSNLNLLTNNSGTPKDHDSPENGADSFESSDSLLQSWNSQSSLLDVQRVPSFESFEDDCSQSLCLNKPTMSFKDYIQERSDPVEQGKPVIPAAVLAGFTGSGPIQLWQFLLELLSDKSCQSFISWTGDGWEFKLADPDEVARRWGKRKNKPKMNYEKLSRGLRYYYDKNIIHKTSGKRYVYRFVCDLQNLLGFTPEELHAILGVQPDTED
# Outline: as §1
# [14] = target: T9, SPDEF (Homo sapiens, UniProt O95238 1-335); conditions: protein: recombinant; tags: N-terminal GST; dsDNA, one strand shown
# T9 sequence: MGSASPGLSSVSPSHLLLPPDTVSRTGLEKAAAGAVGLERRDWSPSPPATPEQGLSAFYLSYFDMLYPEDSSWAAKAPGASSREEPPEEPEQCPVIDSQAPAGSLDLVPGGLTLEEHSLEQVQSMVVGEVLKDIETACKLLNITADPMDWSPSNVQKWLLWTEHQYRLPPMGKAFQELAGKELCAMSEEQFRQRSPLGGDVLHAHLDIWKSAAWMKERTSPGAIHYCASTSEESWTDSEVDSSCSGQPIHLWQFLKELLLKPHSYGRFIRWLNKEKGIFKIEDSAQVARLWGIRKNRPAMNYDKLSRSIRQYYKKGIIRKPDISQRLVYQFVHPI
# Outline: as §1
# [15] = target: T10, ETV7 (Homo sapiens, UniProt Q9Y603 1-341); conditions: protein: recombinant; tags: N-terminal GST; dsDNA, one strand shown
# T10 sequence: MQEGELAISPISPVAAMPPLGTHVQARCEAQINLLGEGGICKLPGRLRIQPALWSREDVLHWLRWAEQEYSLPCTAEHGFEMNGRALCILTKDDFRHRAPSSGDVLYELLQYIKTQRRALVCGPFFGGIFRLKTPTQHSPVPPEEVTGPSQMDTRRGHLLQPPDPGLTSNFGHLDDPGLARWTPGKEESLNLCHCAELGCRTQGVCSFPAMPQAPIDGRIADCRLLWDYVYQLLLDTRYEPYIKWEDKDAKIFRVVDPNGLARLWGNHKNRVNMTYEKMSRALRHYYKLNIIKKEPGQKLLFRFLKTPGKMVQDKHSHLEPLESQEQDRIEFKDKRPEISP
# Outline: as §1
# [16] = target: T11, ELF5 (Homo sapiens, UniProt Q9UKW6-2 1-255); conditions: protein: recombinant; tags: N-terminal GST; dsDNA, one strand shown
# T11 sequence: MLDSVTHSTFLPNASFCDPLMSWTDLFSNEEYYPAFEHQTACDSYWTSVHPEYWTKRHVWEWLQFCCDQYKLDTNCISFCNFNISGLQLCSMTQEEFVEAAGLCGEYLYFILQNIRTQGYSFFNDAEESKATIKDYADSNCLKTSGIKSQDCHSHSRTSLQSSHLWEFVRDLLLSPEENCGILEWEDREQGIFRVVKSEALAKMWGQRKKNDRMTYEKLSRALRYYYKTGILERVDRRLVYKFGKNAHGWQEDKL
# Outline: as §1
# [17] = target: T12, ETV3 (Homo sapiens, UniProt P41162-2 1-143); conditions: protein: recombinant; tags: N-terminal GST; dsDNA, one strand shown
# T12 sequence: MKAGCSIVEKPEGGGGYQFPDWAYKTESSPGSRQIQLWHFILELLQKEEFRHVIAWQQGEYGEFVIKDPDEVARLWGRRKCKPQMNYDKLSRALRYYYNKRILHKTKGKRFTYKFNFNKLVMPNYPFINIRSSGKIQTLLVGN
# Outline: as §1
# [18] = target: ETV6 (Homo sapiens, UniProt P41212 1-452); conditions: protein: recombinant; tags: N-terminal GST; dsDNA, one strand shown
# Outline: as §1
# Sequence of CRX (O43186 whole entry): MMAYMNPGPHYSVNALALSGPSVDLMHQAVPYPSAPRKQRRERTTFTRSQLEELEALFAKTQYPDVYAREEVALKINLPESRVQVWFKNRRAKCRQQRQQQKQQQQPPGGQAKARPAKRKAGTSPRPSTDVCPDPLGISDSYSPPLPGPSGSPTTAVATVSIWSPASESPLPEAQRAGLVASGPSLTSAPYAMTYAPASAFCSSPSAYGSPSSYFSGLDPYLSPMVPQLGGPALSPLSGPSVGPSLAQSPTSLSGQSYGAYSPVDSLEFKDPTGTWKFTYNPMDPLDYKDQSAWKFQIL
# Sequence of HSF1 (Q00613 whole entry): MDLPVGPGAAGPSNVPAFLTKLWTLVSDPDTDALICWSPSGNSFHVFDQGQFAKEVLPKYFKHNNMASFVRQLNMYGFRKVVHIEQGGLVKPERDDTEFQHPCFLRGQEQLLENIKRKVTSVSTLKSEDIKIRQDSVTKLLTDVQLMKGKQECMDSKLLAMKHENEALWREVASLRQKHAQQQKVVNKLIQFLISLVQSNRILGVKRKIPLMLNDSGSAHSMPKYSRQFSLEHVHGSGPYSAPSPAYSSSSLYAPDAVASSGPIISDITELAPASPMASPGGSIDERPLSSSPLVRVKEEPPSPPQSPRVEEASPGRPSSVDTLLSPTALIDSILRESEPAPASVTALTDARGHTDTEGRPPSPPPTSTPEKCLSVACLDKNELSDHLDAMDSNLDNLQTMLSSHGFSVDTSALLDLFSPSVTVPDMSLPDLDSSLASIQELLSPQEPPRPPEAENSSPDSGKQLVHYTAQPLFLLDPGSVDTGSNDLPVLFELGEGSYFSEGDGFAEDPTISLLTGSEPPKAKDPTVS
# Sequence of ETV1 (P50549 whole entry): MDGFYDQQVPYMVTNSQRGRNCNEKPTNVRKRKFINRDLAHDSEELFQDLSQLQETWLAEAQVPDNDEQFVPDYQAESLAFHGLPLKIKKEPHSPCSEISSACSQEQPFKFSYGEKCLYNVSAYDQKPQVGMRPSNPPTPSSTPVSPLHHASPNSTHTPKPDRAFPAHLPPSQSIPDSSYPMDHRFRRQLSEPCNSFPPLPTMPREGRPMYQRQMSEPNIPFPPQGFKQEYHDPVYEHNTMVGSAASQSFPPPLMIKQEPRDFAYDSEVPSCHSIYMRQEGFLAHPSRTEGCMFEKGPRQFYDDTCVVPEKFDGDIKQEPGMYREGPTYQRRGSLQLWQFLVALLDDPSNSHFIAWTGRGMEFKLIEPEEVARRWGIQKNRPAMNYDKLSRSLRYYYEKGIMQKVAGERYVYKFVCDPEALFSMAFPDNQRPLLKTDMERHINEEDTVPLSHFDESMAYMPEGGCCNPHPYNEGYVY
# Sequence of ETV6 (P41212 whole entry): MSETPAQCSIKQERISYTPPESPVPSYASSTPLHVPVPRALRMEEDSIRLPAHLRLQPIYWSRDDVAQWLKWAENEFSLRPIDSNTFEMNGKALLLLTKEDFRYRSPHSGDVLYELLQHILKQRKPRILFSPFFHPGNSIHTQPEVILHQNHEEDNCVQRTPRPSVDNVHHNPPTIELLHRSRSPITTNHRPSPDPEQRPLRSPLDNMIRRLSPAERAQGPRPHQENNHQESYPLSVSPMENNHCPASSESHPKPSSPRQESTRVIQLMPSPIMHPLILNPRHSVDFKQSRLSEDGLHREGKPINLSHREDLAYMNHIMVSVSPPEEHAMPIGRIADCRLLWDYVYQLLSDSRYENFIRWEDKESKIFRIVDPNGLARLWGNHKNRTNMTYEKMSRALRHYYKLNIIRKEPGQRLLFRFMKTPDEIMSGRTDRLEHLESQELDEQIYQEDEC
# Sequence of ELF4 (Q99607 whole entry): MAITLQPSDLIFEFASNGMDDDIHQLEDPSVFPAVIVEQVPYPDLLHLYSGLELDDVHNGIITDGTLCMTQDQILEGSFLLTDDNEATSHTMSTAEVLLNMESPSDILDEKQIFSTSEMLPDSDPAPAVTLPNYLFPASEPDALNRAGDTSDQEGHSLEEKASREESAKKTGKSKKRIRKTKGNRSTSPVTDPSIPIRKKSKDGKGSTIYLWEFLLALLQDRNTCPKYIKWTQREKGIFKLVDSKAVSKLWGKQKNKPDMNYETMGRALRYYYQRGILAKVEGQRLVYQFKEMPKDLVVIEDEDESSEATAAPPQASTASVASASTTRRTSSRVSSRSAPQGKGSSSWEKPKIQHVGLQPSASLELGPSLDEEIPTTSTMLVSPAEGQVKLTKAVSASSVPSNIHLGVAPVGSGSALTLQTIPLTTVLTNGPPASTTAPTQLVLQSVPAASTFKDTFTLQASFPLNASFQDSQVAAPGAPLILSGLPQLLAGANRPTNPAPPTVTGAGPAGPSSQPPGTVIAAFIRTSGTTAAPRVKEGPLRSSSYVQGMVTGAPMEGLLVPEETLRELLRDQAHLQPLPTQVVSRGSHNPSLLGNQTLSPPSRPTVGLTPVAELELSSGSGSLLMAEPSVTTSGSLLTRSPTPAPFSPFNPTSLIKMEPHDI
# Sequence of ETV5 (P41161 whole entry): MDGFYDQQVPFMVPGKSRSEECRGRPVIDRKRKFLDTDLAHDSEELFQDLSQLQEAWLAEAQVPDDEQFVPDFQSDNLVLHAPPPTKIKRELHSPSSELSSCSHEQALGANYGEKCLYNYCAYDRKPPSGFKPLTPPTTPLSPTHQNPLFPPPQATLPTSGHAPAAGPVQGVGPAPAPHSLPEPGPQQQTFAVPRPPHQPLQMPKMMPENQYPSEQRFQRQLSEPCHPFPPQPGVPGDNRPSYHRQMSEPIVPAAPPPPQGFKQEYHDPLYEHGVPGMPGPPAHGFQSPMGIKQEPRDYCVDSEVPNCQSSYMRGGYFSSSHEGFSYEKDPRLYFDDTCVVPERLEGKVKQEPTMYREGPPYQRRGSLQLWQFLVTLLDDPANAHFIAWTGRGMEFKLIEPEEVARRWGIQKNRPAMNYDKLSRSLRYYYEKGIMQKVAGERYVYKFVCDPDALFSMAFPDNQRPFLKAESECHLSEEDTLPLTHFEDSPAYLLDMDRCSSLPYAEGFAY
sequence,measurement,setting,value
CTAATC,binding signal,[1],"1.33 fold enrichment (6-mer frequency, TF over GST control)"
same,binding signal,[2],"1.32 fold enrichment (6-mer frequency, TF over GST control)"
same,binding signal,[3],"3.22 fold enrichment (6-mer frequency, TF over GST control)"
same,binding signal,[4],"1.41 fold enrichment (6-mer frequency, TF over GST control)"
same,binding signal,[5],"1.42 fold enrichment (6-mer frequency, TF over GST control)"
same,binding signal,[6],"1.35 fold enrichment (6-mer frequency, TF over GST control)"
same,binding signal,[7],"1.41 fold enrichment (6-mer frequency, TF over GST control)"
same,binding signal,[8],"1.56 fold enrichment (6-mer frequency, TF over GST control)"
same,binding signal,[9],"5.33 fold enrichment (6-mer frequency, TF over GST control)"
same,binding signal,[10],"1.49 fold enrichment (6-mer frequency, TF over GST control)"
same,binding signal,[11],"1.31 fold enrichment (6-mer frequency, TF over GST control)"
same,binding signal,[12],"1.34 fold enrichment (6-mer frequency, TF over GST control)"
same,binding signal,[13],"1.32 fold enrichment (6-mer frequency, TF over GST control)"
same,binding signal,[14],"1.34 fold enrichment (6-mer frequency, TF over GST control)"
same,binding signal,[15],"1.41 fold enrichment (6-mer frequency, TF over GST control)"
same,binding signal,[16],"1.33 fold enrichment (6-mer frequency, TF over GST control)"
same,binding signal,[17],"1.32 fold enrichment (6-mer frequency, TF over GST control)"
same,binding signal,[18],"1.35 fold enrichment (6-mer frequency, TF over GST control)"

# Source: publication PMC7862700, “An all-to-all approach to the identification of sequence-specific readers for epigenetic DNA modifications on cytosine”
